Results as given in PubChem BioAssay.
Calls of active or inactive are those of the source.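 The calls were made as follows, unless noted: active = viability loss from added drug above about 55%, and viability with drug at most 40%, in both replicates (limit read from the data, passing the limit was not always enough); inconclusive = both conditions met in only one replicate; inactive = neither replicate meets both conditions.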

What was measured:
[1] = reducers of endogenous Her2 protein level, primary screen, SKBR3 breast tumor cells, AlphaScreen, ATP viability (AID 461;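 active = Her2 level under about 52% in both replicate screens, with viability over 70% of control, limit read from the data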;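 as to Her2 level: lower value means less Her2 protein in the cells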;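 as to viability: percent of carrier control wells set as 100% viability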); conditions: 18-24 h, measured here: SKBR3 viability, ATP luminescence, at 10 µM
[2] = biological target: Receptor tyrosine-protein kinase erbB-2 (Homo sapiens) (UniProt P04626); assay: as above; conditions: 18-24 h, at 10 µM, stronger effect = lower value
Chain of Receptor tyrosine-protein kinase erbB-2 (Homo sapiens) (P04626 whole entry, looked up): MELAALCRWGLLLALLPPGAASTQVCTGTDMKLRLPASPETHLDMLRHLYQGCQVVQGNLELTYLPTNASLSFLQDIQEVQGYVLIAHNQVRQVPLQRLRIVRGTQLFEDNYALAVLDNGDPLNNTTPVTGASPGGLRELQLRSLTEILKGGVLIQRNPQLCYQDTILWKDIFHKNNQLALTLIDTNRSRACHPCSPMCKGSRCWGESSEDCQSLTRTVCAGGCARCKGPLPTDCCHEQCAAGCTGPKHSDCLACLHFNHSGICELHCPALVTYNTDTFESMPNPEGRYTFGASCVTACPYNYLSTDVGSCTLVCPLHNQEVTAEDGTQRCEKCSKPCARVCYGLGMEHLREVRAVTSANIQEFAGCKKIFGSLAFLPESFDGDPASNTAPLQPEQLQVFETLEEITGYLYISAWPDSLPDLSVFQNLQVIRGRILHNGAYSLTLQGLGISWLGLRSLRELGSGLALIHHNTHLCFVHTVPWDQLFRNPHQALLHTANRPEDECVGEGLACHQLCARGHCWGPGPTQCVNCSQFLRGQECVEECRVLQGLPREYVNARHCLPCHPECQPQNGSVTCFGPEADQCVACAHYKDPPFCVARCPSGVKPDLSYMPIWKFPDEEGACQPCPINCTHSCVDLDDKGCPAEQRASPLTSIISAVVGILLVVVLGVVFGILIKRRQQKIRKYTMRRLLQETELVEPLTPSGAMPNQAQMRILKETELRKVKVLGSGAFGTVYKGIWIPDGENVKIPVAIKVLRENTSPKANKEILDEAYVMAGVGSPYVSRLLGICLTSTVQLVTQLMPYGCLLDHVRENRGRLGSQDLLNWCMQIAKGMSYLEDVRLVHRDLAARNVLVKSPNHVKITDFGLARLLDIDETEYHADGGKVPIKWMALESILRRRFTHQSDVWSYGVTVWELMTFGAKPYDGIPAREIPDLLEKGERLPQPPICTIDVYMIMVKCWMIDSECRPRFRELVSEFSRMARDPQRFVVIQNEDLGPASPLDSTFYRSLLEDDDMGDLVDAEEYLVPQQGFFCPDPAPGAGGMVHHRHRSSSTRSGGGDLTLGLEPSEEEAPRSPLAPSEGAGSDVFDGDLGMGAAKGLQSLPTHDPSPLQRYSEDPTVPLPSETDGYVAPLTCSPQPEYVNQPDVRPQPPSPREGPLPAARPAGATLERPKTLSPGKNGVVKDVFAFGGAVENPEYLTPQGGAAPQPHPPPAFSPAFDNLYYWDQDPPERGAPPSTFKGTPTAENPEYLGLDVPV

[3] = HUVEC growth inhibition – cell-based, human, primary screen (AID 575;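 active = viability at or below 30% in both replicate assays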;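 also: 100% = median of untreated cell wells with 0.1% DMSO on each plate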); conditions: HUVEC proliferation, CellTiter-Glo luminescence, 72 h; at 10 µM; stronger effect = lower value
[4] = growth inhibitors of H69AR lung tumor, primary screen, human, duplicate replicates (AID 580;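 active = viability at or under a set limit in both replicates, limit being median viability minus 3 SD, cut at about 48% in these data, passing the limit was not always enough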;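 also: 100% = mean luminescence of untreated wells and 0% = no signal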); conditions: H69AR lung tumor cells viability, ATP luminescence, 72 h; at 10 µM; stronger effect = lower value
[5] = reversal of MRP1-mediated doxorubicin resistance, pilot screen, H69AR cells, doxorubicin co-treatment (AID 601); conditions: CellTiter-Glo, 72 h, at 10 µM; for differential viability (reversal): stronger effect = higher value
[6] = 384-well plate pilot, post-Golgi transport modulator project, inhibition of yeast transport mutant growth (AID 636; in the data active = inhibition above about 31%); conditions: absorbance 615 nm, about 18 h, stronger effect = higher value
[7] = growth suppression of yeast trafficking mutant, preliminary HTS, modulators of trafficking downstream of Golgi apparatus project, 1536-format plate, OD 615 nm (AID 637; in the data active = inhibition above about 30%); conditions: yeast transport mutant growth, absorbance 615 nm, 18 h; stronger effect = higher value
[8] = SK-BR-3 cell growth inhibitors, pilot screen, 24 h, human (AID 572;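 active = viability at or below 10% of carrier control in both of two separate runs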;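 also: compound exposure lasted between 18 and 24 h rather than exactly 24 h; 100% = carrier-treated control wells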); conditions: SK-BR-3 viability, CellTiter-Glo luminescence, at 10 µM, stronger effect = lower value
[9] = H69AR cells + 2 uM doxorubicin, measured here: viability with 2 uM doxorubicin, stronger effect = lower value
[10] = H69AR cells, compound alone cytotoxicity

Structure (SMILES)	viability [1] [%]	Her2 level [2]	viability [3]	viability [4]	differential viability (reversal) ([5]; H69AR cells + 2 uM doxorubicin)	viability [5, 9] [%]	viability [5, 10] [%]	inhibition [6]	inhibition [7]	viability [8]
O=C(NC1CCCC1)C(c1cccs1)N(C(=O)c1ccno1)c1ccccc1 (configuration not stated)	57.5	92% (inactive)	95.2% (inactive)	91.2% (inactive)	6.13% (inactive)	85.1	91.2	-3.78% (inactive)	5.08% (inactive)	
CC(=Nc1cccc(O)c1)c1sc2ccccc2c1O	103	71.5% (inactive)			-38.1% (inactive)	92.5	54.5	-5.79% (inactive)	-3.33% (inactive)	103% (inactive)
COc1cc(C)nc(N2CCCC(C(=O)Nc3cccc(Cl)c3Cl)C2)n1 (configuration not stated)	71	62.5% (inactive)			-1.86% (inactive)	58.3	56.4	0.39% (inactive)	-10.2% (inactive)	71% (inactive)
COCc1cc(=O)[nH]c(Nc2nc3ccccc3o2)n1	112	80% (inactive)		30.3% (active)	-9.32% (inactive)	39.6	30.3	-4.27% (inactive)	-6.72% (inactive)	112% (inactive)
CCN1CCN(Cc2nc3c(c(=O)[nH]c(=O)n3C)n2Cc2ccccc2Cl)CC1	80.5	114% (inactive)	87.9% (inactive)	92% (inactive)	-4.17% (inactive)	96.2	92	-0.51% (inactive)	-3.17% (inactive)	
Cn1c(=O)[nH]c(=O)c2c1nc(CN1CCN(c3cccc(Cl)c3)CC1)n2CCc1ccccc1	75	96% (inactive)			-1.32% (inactive)	24.8	23.5	-1.04% (inactive)	-6.98% (inactive)	75% (inactive)
CCn1c2ccccc2c2cc(N)ccc21	117	91.5% (inactive)			-6.75% (inactive)	56.8	50	-5.73% (inactive)	1.59% (inactive)	117% (inactive)
OC(CCN1CCCC1)(c1ccccc1)C1CCCCC1 (configuration not stated)			69.5% (inactive)	95.9% (inactive)	6.63% (inactive)	89.3	95.9			93% (inactive)
CCCc1cc(-n2ccnc2)n2c(nc3ccccc32)c1C#N	89.5	74% (inactive)			-10.1% (inactive)	55.8	45.8	-3.92% (inactive)	2.06% (inactive)	89.5% (inactive)
C=C(C)COc1ccc(-c2nc(N)ncc2-c2ccc(OC)cc2)c(O)c1	160	73% (inactive)			1.44% (inactive)	31.8	33.2	-1.56% (inactive)	7.17% (inactive)	160% (inactive)
CCOC(=O)c1c(C)oc2c1c1c(c3ccccc32)OCN(Cc2cccnc2)C1	83.5	75% (inactive)			29.8% (inactive)	21.8	51.6	-0.39% (inactive)	-5.33% (inactive)	83.5% (inactive)
COc1cc2nc(SCC(=O)NC3CC3)n(CCC3=CCCCC3)c(=O)c2cc1OC	102	107% (inactive)		74.5% (inactive)	9.46% (inactive)	65.1	74.5	-2.11% (inactive)	-4.33% (inactive)	102% (inactive)
CNCCC=C1c2ccccc2CCc2ccccc21			71.6% (inactive)	80.1% (inactive)	4.63% (inactive)	75.5	80.1			23%
NC(=O)c1cc(-c2ccccc2)nc(N2CCOCC2)n1	102	69.5% (inactive)		84.4% (inactive)	12.1% (inactive)	72.3	84.4	-2.97% (inactive)	-6.35% (inactive)	102% (inactive)
CCCc1ccc(Oc2cn[nH]c2-c2ccc(O)c(C)c2O)cc1	106	76.5% (inactive)			-26.3% (inactive)	34.6	8.33	100% (active)	100% (active)	106% (inactive)
Oc1c(Cl)cc(Cl)c2c1NCCC2	71.5	65% (inactive)		68.8% (inactive)	-11.9% (inactive)	80.7	68.8	-2.63% (inactive)	-2.7% (inactive)	71.5% (inactive)
O=C(CSc1nnc(-c2ccccc2Br)o1)Nc1cccc2ccccc12			101% (inactive)	105% (inactive)	24.2% (inactive)	81.2	105	0.39% (inactive)	-4.43% (inactive)	89% (inactive)
CC(C)Cc1nc(N2CCN(C(=O)c3ccco3)CC2)c(C#N)c2c1CCC2	172	93% (inactive)		84.5% (inactive)	2.99% (inactive)	81.5	84.5	-6.71% (inactive)	1.15% (inactive)	172% (inactive)
